SUMO Mot1 rescue – yeast Mot1-301 growth rescue at high temperature, primary screen, SUMOylation pathway inhibitor project, S. cerevisiae, ATP luminescence, 38.5C; S. cerevisiae Mot1-301 growth rescue; percent above DMSO median, 100 means doubled; growth rescue, % at 18.8 µM; actives 1% (n = 320,000); AID 2716, 2010;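 active = every valid replicate shows activation above 250% relative to neutral control wells; inactive = the rest, any valid replicate at or below 250%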;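 note: OY570 slx delta 5 strain wells were the positive control but not used for scaling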
Calb FLC – C. albicans growth inhibition with fluconazole, primary screen, CaCi-2 strain, Alamar Blue fluorescence; C. albicans CaCi-2 (fluconazole-resistant clinical isolate) + fluconazole, 48 h; growth inhibition, % (no concentration beside the values); actives 0.57% (n = 300,000);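 active = growth inhibition above about 58% in most replicates, limit read from the data, passing the limit was not always enough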;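 note: all wells also contain fluconazole at 8 µg/ml as a sub-toxic cotreatment; 0% = median of DMSO wells and 100% = median of geldanamycin control wells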
ATG4B inh – ATG4B protease inhibitors, primary screen, biochemical, fluorescence, uHTS; Cysteine protease ATG4B (Homo sapiens), Q9Y4P1; ATG4B cleavage of LC3-PLA2, NBD-HPC fluorescence, 1 h; inhibition, % at 8.33 µM; actives 0.51% (n = 340,000); in the data active = inhibition above about 40%
FAS-TE inh – FAS thioesterase domain inhibitors, primary screen, biochemical, fluorescence intensity, uHTS; actives 0.67% (n = 360,000); Fatty acid synthase (Homo sapiens), P49327; recombinant FAS-TE, OMFH fluorogenic substrate, fluorescence endpoint; inhibition, % at 15 µM;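 active = compounds whose normalised, plate-corrected inhibition of enzyme fluorescence in the single-dose primary screen is 50% or more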;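 note: 0% = DMSO with enzyme and 100% = substrate without enzyme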
NadD inh – inhibitors of S. aureus NadD, primary screen, biochemical, colorimetric, uHTS. purified NadD enzyme, colorimetric absorbance read-out. inhibition, % at 20 µM. actives 0.78% (n = 360,000). AID 602399, 2012; in the data active = inhibition above about 26%
FAS-TE conf – FAS thioesterase domain inhibitors, confirmation, biochemical, fluorescence intensity, single concentration; shares compounds with FAS-TE inh; recombinant FAS-TE, OMFH fluorogenic substrate; inhibition, % at 15 µM; actives 45% (n = 2,300); AID 624325, 2012;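 active = compounds inhibiting the enzyme by at least 50% at 15 µM in any one of the replicates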;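 note: 0% = enzyme with DMSO only and 100% = wells lacking enzyme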
NadD conf – inhibitors of S. aureus NadD, confirmation, biochemical, colorimetric, single concentration; shares compounds with NadD inh; purified S. aureus NadD, colorimetric enzyme assay; inhibition, % at 20 µM; actives 13% (n = 2,000); AID 624309, 2012; in the data active = inhibition mostly above about 42%, no sharp cut-off; inactive = mostly below about 42%
Numbers without * were called inactive; ? = inconclusive; . = no result given. This is a sample that favours compounds with a hit; in the whole collection about 3.1% have one here.

SMILES	SUMO Mot1 rescue	Calb FLC	ATG4B inh	FAS-TE inh	NadD inh	NadD conf	others
COC(=O)C1=C(c2ccc(-c3ccccc3)c(F)c2)C[C@@H]2CC[C@H]1N2C(=O)NC1Cc2ccccc2C1	3.5	.	-6.2	53.3*	2.6	.	FAS-TE conf=33.3
N#Cc1ccc2nc(-c3ccc(CN4CCC(n5c(=O)[nH]c6ccccc65)CC4)cc3)c(-c3ccccc3)nc2c1	.	.	.	93.1*	43.5*	25.7	FAS-TE conf=7.4
COc1cc(N2CCOCC2)ccc1C=C1C(=O)NC(=O)NC1=O	-14.8	-1.9	-3.1	-6.7	3.8	.
C=CCn1c(O)c(C(C)=NCCCn2ccnc2)c(=O)[nH]c1=O	-7.3	-0.1	-7.0	-5.3	-6.7	.
NC(=O)c1ccc(N=Nc2c(O)[nH]c(=O)[nH]c2=O)cc1	-11.4	6.2	.	.	.	.
Cc1cccc(C)c1-n1nnnc1C(CCc1ccccc1)N1CCC2(CC1)C(=O)NCN2c1ccccc1 (configuration not stated)	.	.	.	7.3	40.8*	10.1
Cc1ccc(S(=O)(=O)c2nc(-c3ccccc3Cl)oc2N(C)C2CCN(C)CC2)cc1	4.1	.	-15.0	3.4	-13.1	.
Cc1cc(N(CCCl)CCCl)ccc1C=NNC(=O)Cc1cc(=O)oc2cc(O)ccc12	.	.	3.6	-1.0	72.9*	58.6*
COC(=O)c1ccc(NC(=O)CSc2nc3ccc(N4C(=O)C5C6C=CC(C6)C5C4=O)cc3s2)cc1 (configuration not stated)	8.7	-47.5	-11.6	41.3	3.9	.
COc1ccc(-c2nn(CCC#N)cc2C(=O)Nc2ccc(C(C)=O)cc2)cc1[N+](=O)[O-]	7.2	29.5	-7.6	84.7*	-6.1	.	FAS-TE conf=90.6*
Cc1cccc2nc(-c3ccccc3)c(-c3ccc(CN4CCC(n5c(=O)[nH]c6ccccc65)CC4)cc3)nc12	.	.	.	44.2	45.0*	26.5
Cc1cccc(C)c1-n1nnnc1C(c1cccc2ccccc12)N1CCC(n2c(=O)[nH]c3ccccc32)CC1 (configuration not stated)	.	.	.	85.5*	38.4*	-3.3	FAS-TE conf=17.2
O=C1NCN(c2ccccc2)C12CCN(C(CCc1ccccc1)c1nnnn1-c1ccc3c(c1)OCCO3)CC2 (configuration not stated)	.	.	.	64.7*	19.1	.	FAS-TE conf=21.7
O=[N+]([O-])c1ccc(N2CCCC2)c(F)c1Br	-5.6	?	11.2	13.7	5.4	.
O=C1NCN(c2ccccc2)C12CCN(C(c1cccc3ccccc13)c1nnnn1C1CCCCC1)CC2 (configuration not stated)	.	.	.	22.9	30.0*	7.8
COC(=O)C1=C(c2ccc(-c3ccccc3)c(F)c2)C[C@@H]2CC[C@H]1N2C(=O)NCC1CC1	-18.0	.	-3.2	12.6	-2.8	.
O=C1NCN(c2ccccc2)C12CCN(C(c1ccnc3ccccc13)c1nnnn1C1CCCCC1)CC2 (configuration not stated)	.	.	.	5.3	8.9	.
O=C(O)c1ccc([N+](=O)[O-])c([N+](=O)[O-])c1	.	.	-3.8	14.3	2.2	.
Cc1c(O)ccc(C(=O)CN2CC(C)OC(C)C2)c1O (configuration not stated)	75.6	-4.3	-10.6	-7.2	4.2	.
CCOc1cc(C2C(C#N)=C(N)Oc3c2c(=O)oc2ccccc32)ccc1OC(=O)c1cccs1 (configuration not stated)	-12.9	0.8	6.9	41.6	31.3*	22.9
CC1(C)C(C(=O)N2CCN(c3ccc(Cl)cc3)CC2)C1(C)C	-8.8	.	-7.8	5.8	-1.8	.
CC(=O)N(C)C1=Nc2ccc(Cl)cc2C(c2ccccc2)=[N+]([O-])C1	.	.	-0.3	-4.4	3.4	.
CSCCC(c1nnnn1C1CCCCC1)N1CCC2(CC1)C(=O)NCN2c1ccccc1 (configuration not stated)	.	.	.	8.0	-1.7	.
CN1C(=O)CCC2(C)C1=CCC1C2CCC2(C)C1CCC2(C)O (configuration not stated)	.	.	9.2	-7.5	4.1	.
CC(=O)c1ccc2c(c1)C1C(Cl)C(Sc3ccccc3[N+](=O)[O-])CC1C(c1ccccc1[N+](=O)[O-])N2 (configuration not stated)	-7.9	30.8	12.6	16.2	68.0*	25.3
O=C(NCCCN1CC1)Nc1cccc2ccccc12	.	.	-0.1	-0.9	33.9*	10.9
COc1ccc(C(c2nnnn2-c2ccc3c(c2)OCCO3)N2CCC3(CC2)C(=O)NCN3c2ccccc2)cc1 (configuration not stated)	.	.	.	62.8*	8.9	.	FAS-TE conf=-1.9
O=C(/C=C/c1ccc(Br)cc1)NC(=S)N1C[C@H]2C[C@H](C1)c1cccc(=O)n1C2	0.2	3.0	-17.0	-1.3	-3.4	.
CC(=O)c1ccc2c(c1)C1C(Cl)C(Sc3ccccc3[N+](=O)[O-])CC1C(c1ccccc1)N2 (configuration not stated)	-18.2	13.2	-0.5	15.8	36.9*	20.3
